# High-throughput results from PubChem BioAssay.
# The full list was thinned out, with hits kept by preference.
# PTHR1 ag = PTHR1 (human) receptor agonism | Q03431 | HEK293 GP2 PTHR1 cells, GloSensor cAMP luminescence, 1 h | Potency, µM (highest dose often 115 µM), most hits filed as activators | 0.075% of 410,000 active | AID 743266; further: nearly all actives have a fitted effect of over 55% in size
#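 HEK-293-derived GP2 cells expressing PTHR1 and a GloSensor cAMP reporter, 3,000/well, plated overnight, given luciferin plus IBMX (each 0.5 mM as added) for 1 h at 37 °C, then compound for 1 h at 37 °C. Luminescence was read after 15 min at room temperature.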
# TSHR antag = antagonists of human thyroid stimulating hormone receptor. P16473. TSHR-expressing cells, TSH-stimulated cAMP HTRF, 2 h; active compounds read low. activity change, negative = inhibition, % at 11.5 µM. 0.2% of 330,000 active. AID 504810;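 active means activity change below a set negative limit, meaning inhibition stronger than a set level, cut at about -70% in these data; inconclusive means activity change between two set negative limits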
#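 Read-out is FRET at 665 nm (cryptate excitation 337 nm) from a cryptate-tagged anti-cAMP antibody, competed by cell cAMP against cAMP-d2. Compounds are tested on freshly harvested TSHR cells challenged with 4nM TSH (EC80) for 2 hours at 37 deg C.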
# NPSR antag = neuropeptide S receptor (human) antagonism, cAMP. Potency, µM (doses to about 38.3 µM), usual class: inhibitors. 1% of 220,000 active. CHO-NPSR cells, cAMP TR-FRET, antagonist mode. Q6W5P4; further: nearly all actives have a fitted effect of over 50% in size
# RXFP1 ag = activates the human relaxin receptor RXFP1; Q9HBX9; HEK293T-RXFP1 cAMP TR-FRET, 30 min; response scale: percent of porcine relaxin response, buffer zero; Potency, µM (titrated, usually from 57.5 µM), hits mostly activators; 0.3% of 370,000 active; AID 2676; further: nearly all actives have a fitted effect of over 60% in size
#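 HEK293 cells stably expressing RXFP1, treated 30 min at 37C with compounds plus PDE4 inhibitor Ro 20174; cAMP measured by HTRF TR-FRET. Normalized to buffer and 29 nM porcine relaxin; EC50 by Hill fit.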
# GLP1R cytotox = cytotoxicity counter-screen for GLP-1 receptor inverse agonists. 0.13% of 410,000 active. HEK293 cAMP-luciferase reporter cells, luminescence, 24 h. Potency, µM (titrated, usually from 38.3 µM), actives largely listed as inhibitors;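 further: loss of luciferase light is scored as toxicity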
#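 1536-well qHTS counterscreen of the MLSMR; 200 cells/uL, 12 h pre-incubation, 23 nL cpd, 24 h at 37 deg C 5% CO2, luciferase detection reagent, 12 min RT, luminescence. Inhibition = undesired.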
# RXFP1 antag = antagonists of human relaxin receptor RXFP1; Q9HBX9; HEK293-RXFP1, relaxin-stimulated cAMP HTRF, 30 min; active compounds read low; activity change, negative = inhibition, % at 57.5 µM; 0.59% of 350,000 active; AID 1259400;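 active means activity change of -60% or lower, but not beyond a set lower limit; inconclusive means change between -60% and -40%, or beyond the set limit; inactive means change above -40%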
# Hits are given with their value; i = inactive; ? = inconclusive; nt = no result given; [ ] = dose if it differs, or a comment. Unless noted, the call rests on the fitted dose curve; in most records, active means well fitted curve in the direction sought with a large enough effect; inconclusive means small, poorly fitted or top-dose-only effect, or another doubt; inactive means no such curve, though single readings can be large; an effect the other way counts as inactive or inconclusive.
SMILES,PTHR1 ag,TSHR antag,NPSR antag,RXFP1 ag,GLP1R cytotox,RXFP1 antag
Cn1c(=O)n(C)c2cc(N3CCCCC3)c(NC(=O)Nc3ccc(Br)cc3)cc21,i,nt,nt,i,i,nt
CCCNC(=O)C1CCC(Cn2c(=O)c3sccc3n(CC(=O)N(CC)CC)c2=O)CC1 (stereo not drawn),?,nt,nt,i,i,i
N#C/C(=C\c1ccc(-c2cc(Cl)ccc2Cl)o1)C(=O)Nc1cccc2ncccc12,nt,i,nt,nt,nt,nt
O=[N+]([O-])c1ccc(-n2nnnc2-c2ccccc2)c([N+](=O)[O-])c1,i,i,i,i,10µM,i
Cc1cccc(NC(=O)NNC(=O)c2cc3ccccc3cc2O)c1C,i,i,i,i,i,-66
CN(C)c1ccc(-c2[nH][nH]c(=O)c2NC(=O)c2ccc3ccccc3n2)cc1,i,nt,nt,nt,i,nt
Cc1ccc(C)c(N2CCN(C(=O)c3cc4ccc5cccnc5c4[nH]3)CC2)c1,i,nt,nt,i,i,i
O=C(Oc1cccc2cccnc12)c1ccc(N2C(=O)C3C4CCC(C4)C3C2=O)cc1 (stereo not drawn),i,i,i,i,3.2µM,i
COc1ccc(C2/C=C\CN(C(=O)Nc3ccccc3-c3ccccc3)CC(=O)N2Cc2ccc(F)cc2)cc1 (stereo not drawn),i,i,10µM,i,i,nt
Clc1ccc(OCCN2CCCCC2)cc1Cl,i,i,i,i,i,i
Cc1ccc(C(C)C)c(OCC(=O)Nc2ccc3c(c2)nc(CCN2CCCCC2)n3C)c1,i,i,nt,i,i,-60.6
CCCC(=O)Nc1nnc(CCc2ccccc2)s1,i,-89,nt,i,i,i
Cc1ccccc1NC(=O)CSc1nnc(-c2ccco2)c(-c2ccco2)n1,i,i,i,i,i,i
Cc1cc(/C=C2\SC(=Nc3ccc(F)cc3)NC2=O)c(C)n1-c1ccc(S(N)(=O)=O)cc1,i,i,10µM,i,i,i
CC1(c2ccccc2)CC(C)(C)N2C(=O)/C(=C3\SC(=S)NC3=O)c3cccc1c32 (stereo not drawn),i,i,5.01µM,i,i,i
OC1(c2ccccc2)CC(c2ccccc2)c2ccccc2O1 (stereo not drawn),i,nt,nt,nt,?,-77
CCOC(=O)N1CCN(C(=O)C2CCN(C(=O)c3ccccc3C)CC2)CC1,i,nt,nt,nt,i,-102.1
c1cc2c3c(cccc3c1)-c1cnccc1-2,i,nt,nt,nt,i,i
Cc1ccccc1Oc1cc(-n2ncc(Cl)c(Cl)c2=O)ncn1,i,-90,2.5µM,i,3.2µM,nt
CC1(c2ccccc2)CC(C)(C)N2C(=O)C3(C(C#N)=C(N)Oc4cc(O)ccc43)c3cccc1c32 (stereo not drawn),i,i,?,i,?,i
O=C(c1cc(-c2ccccc2Cl)nc2ccccc12)N1CCC1,i,i,nt,i,i,i
Cc1ccc2nc(N3C(=O)C(O)=C(C(=O)c4cc5ccccc5o4)C3c3cccs3)sc2c1 (stereo not drawn),i,i,i,i,i,i
CC1(C)CC(NC(=O)COc2ccc3ccccc3c2)CC(C)(C)N1,i,i,i,i,i,i
CC(=O)c1ccc(N2CCN(CC(O)COC(c3ccccc3)c3ccccc3)CC2)cc1 (stereo not drawn),i,i,nt,i,i,-79.2
O=C(N/N=C/c1ccc(OC(=O)c2ccccc2Cl)cc1)c1cc(O)cc(O)c1,i,i,nt,i,i,-85
CC(C)CNC(=O)C1CCN(c2ccc(S(=O)(=O)N3CCOCC3)cc2)CC1,i,-77,i[7.67 µM],i,i,i
